# Rows were chosen to be rich in hits. Some 12% of all compounds tested hit in one or more screens of this group.
# CHX counter = Cycloheximide Counterscreen for Small Molecule Inhibitors of Shiga Toxin; cell reporter, cycloheximide protein synthesis inhibition counterscreen; max response, %; 12% of 300,000 active; in the data active = max response mostly above about 13%, no sharp cut-off; inactive = mostly below about 14%; also: read at 38.3 µM for the half of the compounds with a filed dose; 0% is about no effect
# MARV entry inh = qHTS for inhibitors of binding or entry into cells for Marburg Virus. Marburg virus pseudotyped entry inhibition, cell reporter. Potency, µM (titrated, usually from 37.8 µM), for inactives: top-dose activity change, negative = inhibition, usual class: inhibitors. 1.8% of 300,000 active; calls by dose curve; tested in HEK293 cells; also: potency is read from the fitted curve at half-maximal effect; % is scaled to controls: 0 for no effect and ±100 for the full control effect
# Shiga toxin inh = A qHTS for Small Molecule Inhibitors of Shiga Toxin; 9.2% of 290,000 active; inhibition, % at 38.7 µM; Vero cells, Shiga toxin protein synthesis inhibition reporter; AID 2315, 2010; in the data active = inhibition mostly above about 28%, no sharp cut-off; inactive = mostly below about 43%; also: 0% is about no effect
# LASV entry inh = qHTS for Inhibitors of binding or entry into cells for Lassa Virus | AID 540256, 2011 | Potency, µM (doses to about 37.9 µM), for the others: at the highest dose activity change, negative = inhibition, usual class: inhibitors | Lassa virus pseudotype entry inhibition, cell reporter | 1.2% of 300,000 active; calls by dose curve; tested in HEK293 cells; also: potency is read from the fitted curve at half-maximal effect; % is scaled to controls: 0 for no effect and ±100 for the full control effect; nearly all actives have a fitted effect of over 50% in size
# Active calls of the source: *; u = inconclusive; x = no result shown; [ ] = another dose, or the depositor's remark.
SMILES,CHX counter,MARV entry inh,Shiga toxin inh,LASV entry inh
CCc1ccccc1N(CC)C(=O)Cn1nc(Cc2ccncc2)c2ccccc2c1=O,x,u,x,-6%[46.1 µM]
C/C(=N\NC(=O)c1ccccc1Br)c1ccc(N2CCOCC2)cc1,10,u,35,-12%[46.1 µM]
O=C(Nc1ccc2c(c1)CCCN2C(=O)c1ccco1)c1cc([N+](=O)[O-])ccc1Cl,x,u,x,2.5µM*
Cc1ccnc(NC(=O)c2ccccc2NC(=O)C(C)(C)C)c1,0,u,-2,u
CC(Oc1ccc(Cl)cc1Cl)C(=O)Nc1cccc(O)c1 (stereo not drawn),31*,7%[46.1 µM],43,u
CCc1ccc(OCc2cnc(Cl)s2)cc1,28*,x,78,x
COc1ccc(-c2ccc(CNCc3ccccn3)o2)cc1Cl,13*,x,9,x
Cc1ccccc1NC(=O)CSc1nnc(-c2ccccn2)o1,-5,u,-4,13%[46.1 µM]
COc1ccnc(Oc2ccccc2)c1C(=O)N/C=N/OCc1ccccc1F,-2,6%[46.1 µM],-5,-22%
CCc1ccc(CNC(=O)Cn2nc(C)n3c(cc4cc(C)ccc43)c2=O)cc1,x,-3%[46.1 µM],x,x
COc1ccc([C@@H]2C(C#N)=C(N)S[C@@H](c3ccccc3)[C@@H]2[N+](=O)[O-])cc1,5,2%,-6,u
Cc1cc(=O)[nH]c(SCC(=O)Nc2ccc3c(c2)OCCO3)n1,-2,-13%[46.1 µM],-14,u
CCOC(=O)c1ccc(NC(=O)c2nc[nH]c2C(=O)N[C@@H](CC(C)C)C(=O)OCc2ccccc2)cc1,6,x,21,x
Cc1cccc(C(=O)N2CCc3cc(CNS(=O)(=O)c4ccc(F)c(Cl)c4)ccc32)c1,x,x,x,22%[46.1 µM]
Cc1nnc(SCc2nnc(-c3ccccc3Br)o2)s1,24*,10%[46.1 µM],51,5%
COc1ccc(NC(=O)CCc2c(C)nn(-c3ccc(N4CCOCC4)nn3)c2C)cc1,20,x,38,x
CCOc1ccccc1-c1nc(SCC(=O)c2ccc(OC)c(Br)c2)n[nH]1,x,11%[46.1 µM],x,30%[46.1 µM]
CC(=O)c1ccc(NC(=S)Nc2cccc3ccccc23)cc1,73*,x,106*,x
CC(=O)Nc1ccc(S(=O)(=O)N2CCN=C2SCc2ccc([N+](=O)[O-])cc2)cc1,2,13µM*,-12,u
Cc1ccccc1-c1cc(C(=O)Nc2sc(C(=O)OC(C)C)c(C)c2C#N)c2ccccc2n1,-2,12µM*,-9,u
O=C(Nc1ccc(CN2CCOCC2)cc1)c1ccc2ccccc2c1,59*,-24%,46*,3%
Nc1c(C(=O)Nc2ccccc2)nnn1-c1ccc2c(c1)OCCO2,34*,u,74*,u
Cc1ccc(-c2nc3cccnc3o2)cc1NC(=O)COc1ccc(C(C)(C)C)cc1,-2,u,-16,10µM*
Cc1cc(/C=C(\C#N)C(=O)NCC2CCCO2)c(C)n1-c1ccc(Cl)cc1 (stereo not drawn),26*,u,65*,u
O=C(CCCOc1ccccc1)NCC1CCCO1 (stereo not drawn),28*,-7%,26,15%
SMILES,CHX counter,MARV entry inh,Shiga toxin inh,LASV entry inh
CC(/C=C/c1ccc2c(c1)OCO2)=N/NC(=O)c1cccnc1,23*,-4%[46.1 µM],62*,-1%
CCOC(=O)c1c(-c2ccc(C)cc2)csc1NC(=O)c1cc2ccccc2oc1=O,-6,1%,-4,-12%
C/C(=N\Nc1nc(-c2ccc(C)cc2)nc2ccccc12)c1ccc([N+](=O)[O-])cc1,8,x,11,x
O=C(CCc1ccccc1)Nc1ccccc1[N+](=O)[O-],26*,-1%,54*,u
C=C1SC(Nc2c(C)cc(C)cc2C)=NC12CCCCC2,-2,3.5µM*,-1,u
Cc1c(C(=O)NCCSCc2c(F)cccc2Cl)cnn1-c1ccc(Cl)cc1,1,u,-12,u
O=C(N/N=C\CCc1ccccc1)c1ccco1,38*,u,50*,29%
O=C(COc1ccc2ccccc2c1)NCCNC(=O)COc1ccc2ccccc2c1,11,16%,-5,2%
CC(=O)c1c(C)[nH]c(C(=O)Nc2cccnc2)c1C,2,-7%,-24,-2%
Cc1ccc2oc(C(=O)Nc3nnc(C)s3)c(C)c2c1,17*,1%,50,u
Cc1ccc2c(c1)C(=O)C1(O)CCN(c3ccccc3)C1=N2 (stereo not drawn),36*,x,47,x
Cc1ccc(CNC(=O)CSc2c3c(nc4ccc(Cl)cc24)CCCC3)o1,12,u,24,7.3µM*
